# Data reported in article PMC4336329 (PLoS ONE, 2015).
# About 14,000 (4.5%) of roughly 310,000 compounds showed an effect of 50% or more. Effects have a minus sign here. This is one part of a sample in which strong results are shown more often than they occur.
# Target: human ether-à-go-go-related gene (hERG) potassium channel (human, UniProt Q12809)
# Test: primary screen, population patch clamp on CHO cells stably expressing hERG; higher = less effect of the substance
# 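Also: peak tail current of the secondary pulse compared with the same well before compound.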
# human ether-à-go-go-related gene (hERG) potassium channel, sequence (Q12809 whole entry, looked up): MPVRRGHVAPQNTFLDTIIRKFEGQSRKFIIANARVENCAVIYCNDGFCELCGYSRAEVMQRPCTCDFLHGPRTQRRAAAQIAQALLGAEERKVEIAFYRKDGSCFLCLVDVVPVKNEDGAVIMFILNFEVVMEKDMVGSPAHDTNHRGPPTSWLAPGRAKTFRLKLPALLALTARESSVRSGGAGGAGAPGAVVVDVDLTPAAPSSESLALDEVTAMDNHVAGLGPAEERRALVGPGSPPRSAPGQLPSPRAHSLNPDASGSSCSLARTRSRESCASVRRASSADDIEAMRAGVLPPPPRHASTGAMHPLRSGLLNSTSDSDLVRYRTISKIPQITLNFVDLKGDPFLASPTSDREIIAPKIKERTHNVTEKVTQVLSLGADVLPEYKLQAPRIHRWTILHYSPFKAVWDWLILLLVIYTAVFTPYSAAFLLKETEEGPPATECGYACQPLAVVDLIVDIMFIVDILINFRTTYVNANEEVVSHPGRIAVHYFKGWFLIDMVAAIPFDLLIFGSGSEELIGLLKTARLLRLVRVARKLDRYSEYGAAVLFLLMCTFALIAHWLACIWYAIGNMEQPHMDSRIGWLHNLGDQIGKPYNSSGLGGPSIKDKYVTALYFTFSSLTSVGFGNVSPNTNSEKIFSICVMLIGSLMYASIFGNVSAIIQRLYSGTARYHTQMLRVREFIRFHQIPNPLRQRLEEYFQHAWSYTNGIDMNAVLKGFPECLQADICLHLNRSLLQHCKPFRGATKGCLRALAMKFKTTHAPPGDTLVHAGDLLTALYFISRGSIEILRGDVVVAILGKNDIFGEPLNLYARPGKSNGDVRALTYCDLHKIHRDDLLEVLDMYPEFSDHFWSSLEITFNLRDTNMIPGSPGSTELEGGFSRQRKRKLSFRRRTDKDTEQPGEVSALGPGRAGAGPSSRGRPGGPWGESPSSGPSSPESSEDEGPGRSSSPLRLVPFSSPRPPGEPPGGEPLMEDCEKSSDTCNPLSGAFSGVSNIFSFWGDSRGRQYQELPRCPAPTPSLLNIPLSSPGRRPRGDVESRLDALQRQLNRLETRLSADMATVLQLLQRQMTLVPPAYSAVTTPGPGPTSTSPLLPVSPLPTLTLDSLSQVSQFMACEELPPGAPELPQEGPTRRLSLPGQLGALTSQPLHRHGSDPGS
row,SMILES,"hERG current change (%, negative = inhibition) at 10uM [%]"
1,COc1ccc(C(=O)NC(=S)Nc2ccccc2F)cc1,9.53
2,Cc1cccc(Sc2nc(-c3ccccc3)ncc2C(=O)O)c1,11.7
3,C=CCNC(=S)NNc1nc(Nc2ccccc2)nc(N2CCCCC2)n1,10.3
4,Fc1ccc(CN2CC[C@H]3C=CCc4cccc(c43)C2)cc1,-30.2
5,Nc1nc(-c2ccc(Cl)cc2)nn1C(=O)c1ccco1,23.3
6,COc1ccc(CCNC(=O)CSc2ccc(Br)cc2)cc1OC,23
7,CCOc1ccc(CNC(=O)CCC(=O)N2Cc3ccccc3Oc3ncccc32)cc1,-51.1
8,FC(F)Oc1ccc(-n2cc(-c3ccc(Cl)cc3)[n+]3c2CCCCC3)cc1.[Br-],-78.3
9,CCCS(=O)(=O)N1CCCC(C(=O)NCCCN2CCN(c3ccc(F)cc3)CC2)C1 (centres unmarked),-59.5
10,COC(=O)c1ccc(C)c(NC(=O)CCc2ccc(OC)cc2)c1,-3.01
11,COc1ccc(C(=O)N2CCCC(c3nc(-c4ccc(C)o4)no3)C2)cc1OC (centres unmarked),-8.29
12,O=C(NCc1ccccc1)C(c1ccco1)N(C(=O)c1cnccn1)c1ccc(F)cc1 (centres unmarked),10.5
13,COC(=O)C1=C(c2ccc(F)cc2F)C[C@@H]2CC[C@H]1N2C(=O)NCCOc1ccccc1,-23.5
14,O=C(COC(=O)C1CCN(C(=O)c2ccc(Cl)cc2)CC1)c1ccco1,-26.2
15,COc1cc(CNc2ccccc2SC)ccc1O,12.8
16,COc1ccc(CC(=O)NC(c2ccccc2)c2ccc(C)cc2)c(OC)c1 (centres unmarked),11.3
17,O=C(Nc1cccc(S(=O)(=O)N2CCOCC2)c1)C1CCCC1,-4.03
18,COc1cccc(Cl)c1NC(=O)N1CCN(c2cc(C)nc3ccccc23)CC1,-75.3
19,Cc1c(NC(=O)CSc2nnc(N)s2)c(=O)n(-c2ccccc2)n1C,-10.4
20,CCc1ccc(NS(=O)(=O)c2ccc3[nH]cc(C(=O)NCC4CCCO4)c(=O)c3c2)cc1 (centres unmarked),15.4
21,CCOC(=O)c1nsnc1NCCSC(=N)N.I,3.69
22,O=S(=O)(c1ccccc1)c1nc(-c2ccco2)oc1N1CCCCC1,-37.1
23,Cc1ccc(C(c2nnnn2CS(=O)(=O)c2ccc(C)cc2)N2CCC(C(N)=O)CC2)cc1 (centres unmarked),-55.1

row,SMILES,"hERG current change (%, negative = inhibition) at 10uM [%]"
1,Cc1csc(CN(C)C(=O)C2CCC(=O)N(CCCc3ccccc3)C2)n1 (centres unmarked),-5.37
2,Cc1ccc(S(C)(=O)=O)cc1C(=O)N1CC(C(N)=O)Oc2ccccc21 (centres unmarked),15.6
3,Cc1ccc(S(=O)(=O)N(C)c2ccc(OCC(=O)NCC3(N(C)C)CCCCC3)cc2)cc1,-73.5
4,COc1ccc(NC(=O)C(=O)NCCN2CCN(C(=O)c3ccc(C(C)(C)C)cc3)CC2)cc1,-2.54
5,COc1ccc(NC(=O)N(CCN2CCCC2)Cc2cc3cc(OC)c(OC)cc3[nH]c2=O)cc1,-4.32
6,CCOc1ccc(C(=O)NCC(=O)NCC(c2ccc(OC)cc2)N2CCCC2)cc1 (centres unmarked),-4.71
7,CCCCn1c(SCC(=O)Nc2nnc(C)s2)nc2c1c(=O)n(C)c(=O)n2C,-12.4
8,CCOC(=O)c1nn(-c2ccc(Cl)cc2)c(C)cc1=O,-0.00902
9,CCN1CCCC1CNC(=O)C(=O)Nc1ccccc1OC (centres unmarked),-15
10,COC(=O)c1cc(S(=O)(=O)NCC2CCN(CCc3ccc(OC)cc3)CC2)cn1C,-61.2
11,O=C(N/N=C/c1ccc(OC(=O)c2cccc(Br)c2)cc1)c1cccnc1,11.4
12,CCOC(=O)N1CCN(C(=O)CN(Cc2ccc(Cl)cc2)S(=O)(=O)c2ccccc2)CC1,-70.1
13,CCC1CCCN1Cn1cnc2c([nH]c3ccc(Cl)cc32)c1=O (centres unmarked),-71.5
14,CCN1CCN(C(=S)Nc2ccc3nc(N4CCN(C)CC4)cc(C)c3c2)CC1,-2.94
15,COCCNc1oc(-c2cccs2)nc1S(=O)(=O)c1ccc(C)cc1,-26.4
16,CCN1CCN(Cc2c(O)ccc3c2O/C(=C\c2ccc(C)cc2)C3=O)CC1,-35.7
17,CCOC(=O)/C(C#N)=C/Nc1ccccc1OC,0.538
18,CN1CC(=O)N(CC(=O)Nc2ccc(SC(F)F)cc2)C1=O,-23.5
19,Cc1cccc(C)c1NC(=O)CCCSc1nnc(-c2ccc(Cl)cc2)n1-c1ccccc1,-3.49
20,C[C@@]12CCC3[C@@](CCC4[C@@]3(C)CCC[C@@]4(C)C(=O)N3CCCCC3)(CC1=O)C2 (some centres unmarked),7.27
21,O=C(NNC(=S)NCc1ccccc1)c1ccc2c(c1)OCO2,8.77
22,C[C@H](NC(=O)c1[nH]cnc1C(=O)Nc1ccc(CNC(=O)OC(C)(C)C)cc1)C(=O)OC(C)(C)C,17.2
23,C=CCn1c(SCc2cccc(F)c2)nc2cc(C(=O)N3CCC(C(N)=O)CC3)ccc2c1=O,-34.7

row,SMILES,"hERG current change (%, negative = inhibition) at 10uM [%]"
1,Cc1ccc2oc(=O)n(CC(=O)O)c2c1,23.8
2,CCN1CCN(C(=S)Nc2cc(C(=O)OC)ccc2C(=O)OC)CC1,16.9
3,C[C@@H](C(=O)NC1CCCC1)N1C(=O)N2CCc3c([nH]c4ccccc34)[C@@]2(C)C1=O,-27.5
4,Cc1nn(-c2nc3ccccc3[nH]2)c(N)c1-c1ccccc1,0.295
5,COc1ccc(NC(=O)c2cn(-c3ccccc3)nc2SC)cc1,-8.55
6,CCN1C(=S)N[C@@H](c2ccccc2)C(C(=O)OC)=C1C,14.8
7,Br.CC(C)CCC1CC(CSC(=N)N)OC1=O (centres unmarked),-14
8,CSc1ccc(C(=O)C2CCCN(Cc3cccn3-c3cccnc3)C2)cc1 (centres unmarked),-65.1
9,O=C(CN1CCN(c2ccc(O)cc2)CC1)Nc1ccc2c(c1)OCCO2,2.24
10,OCCC1CN(Cc2cccn2-c2cccnc2)CCN1C1CCCCC1 (centres unmarked),-28.1
11,CCOC(=O)N1CCC(N2CCCC(CO)(Cc3ccccc3C)C2)CC1 (centres unmarked),0.621
12,O=C(C[n+]1cccc(NC(=O)c2ccccc2)c1)c1ccc(NC(=O)c2ccccc2)cc1.[Br-],1.37
13,CCCCNC(=O)CCc1nc2cccnc2n1Cc1ccc(OC)cc1,-18.1
14,CCOc1ccccc1CN1C2CCC1CC(c1ccc(C)cc1)C2 (centres unmarked),-60.9
15,CCn1cc(C(=O)NCCN(CC(C)C)CC(C)C)c(=O)c2cc(S(=O)(=O)N3CCOCC3)ccc21,-14.1
16,Cc1cccc(CN2CCCC(C(=O)c3ccc4c(c3)OCO4)C2)n1 (centres unmarked),-49.2
17,N#CC1(NC(=O)CN2C(=O)c3ccc([N+](=O)[O-])cc3C2=O)CCCCC1,4.83
18,COc1cc(OC)c2c(-c3ccccc3)cc(=O)oc2c1C(CCN1CCN(c2ccccc2)CC1)c1ccc(N(C)C)cc1 (centres unmarked),7.89
19,CCOC(=O)c1c(Nc2ccccc2)sc(/C=C2\C=Nc3ccccc32)c1O,0.585
20,COc1cc(NC(=O)[C@@H](NC(=O)c2ccco2)C(C)C)c(OC)cc1NC(=O)c1ccccc1,-36
21,COc1ccccc1NC(=O)CC1C(=O)Nc2c1c(=O)n(C)c(=O)n2C (centres unmarked),4.88
22,CCCCCC(=O)Nc1cccc(C2=NOC3(C2)C[C@H](C(N)=O)N(C(=O)CCCCC)C3)c1 (some centres unmarked),-70.7
23,COc1ccc(OC)c(CCNC(=O)CC2(CC3=NS(=O)(=O)c4ccccc4N3)CCCC2)c1,-11.2

row,SMILES,"hERG current change (%, negative = inhibition) at 10uM [%]"
1,CCOC(=O)COc1ccc(S(=O)(=O)N2CCN(c3ccc(F)cc3)CC2)cc1,-60
2,CS(=O)(=O)c1ccc(NCC2CCCO2)c([N+](=O)[O-])c1 (centres unmarked),9.48
3,CCN(CC)S(=O)(=O)c1ccc(N2CCOCC2)c(NC(=O)COc2ccccc2C)c1,8.22
4,O=C(NC1CC1)C1=C[C@@H](c2ccc(Br)cc2)C[C@@H](OCc2ccc(CO)cc2)O1,-56.4
5,COc1ccc(CN2CCN(S(=O)(=O)c3ccccc3)CC2)c(OC)c1.O=C(O)C(=O)O,-63.5
6,CCOC(=O)C1(Cc2ccc(Cl)cc2)CCN(Cc2nccn2CC)CC1,-67.6
7,O=C(CSc1nnc(-c2cccs2)o1)N1CCc2ccccc21,-10.5
8,COc1cc2c(cc1OC)CN(CCOc1ccc(Br)cc1)CC2,-68.8
9,CCC(C)NC(=O)CCc1nc2ccccc2n1-c1ccccc1 (centres unmarked),2.77
10,CN(CC(=O)NCc1ccccc1)Cc1ccc(Cl)cc1,-22.9
11,O=C(C1CC(=O)N(c2ccccc2)C1)N1CCN(c2ccc(F)cc2)CC1 (centres unmarked),-56.7
12,CCOc1ccc(NC(=O)CSc2nc(=O)n(CCCN3CCOCC3)c3c2CCC3)cc1,-24.1
13,CCOc1ccc(CCNC(=O)CSCc2ccc(C)cc2)cc1OCC,-2.33
14,Br.CCCN(CCC)C1CCc2cccc(O)c2C1 (centres unmarked),-10.6
15,O=C(COc1cc(F)ccc1[N+](=O)[O-])Nc1ccc(N2CCOCC2)cc1,7.65
16,Cc1cccc(N(C)c2cc(C)nc3nc(C)nn23)c1,-15.8
17,O=C(NCc1ccccc1Cl)c1ccc2ccccc2n1,-1.85
18,Cc1ccc2cc(C#N)c(N3CCN(C)CC3)nc2c1,2.75
19,CC(C)c1ccc(NC(=O)c2cccc(NC3=NC4CS(=O)(=O)CC4S3)c2)cc1 (centres unmarked),-11.1
20,O=C(NCCC1=CCCCC1)C1CCN(c2nc3ccccc3o2)CC1,-13.9
